Test results from article PMC5540273 (PLoS ONE, 2017).
Several values for one entry are separate records, joined by “and”; a condition that tells them apart may be missing. Equal entries are not always repeated. Where two headings read alike, the source gives them in different places.

How the values were obtained:
DAPK2 = settings: n = 1
DAPK3 = settings: n = 1
DCAMKL1 = tested on: T1, DCAMKL1; settings: n = 1
T1 construct: gene DCLK1

DCAMKL2 = tested on: T2, DCAMKL2; settings: concentration: 1 μM, replicates: in singlicate; n = 1
T2 construct: gene DCLK2

DCAMKL3 = tested on: T3, DCAMKL3; settings: n = 1
T3 construct: gene DCLK3

DDR1 = settings: n = 1
DDR2 = settings: concentration: 1 μM, replicates: in singlicate; n = 1
DLK = tested on: T4, DLK; settings: n = 1
T4 construct: gene MAP3K12

DMPK2 = tested on: T5, DMPK2; settings: n = 1
T5 construct: gene CDC42BPG

DMPK = settings: concentration: 1 μM, replicates: in singlicate; n = 1
DRAK1 = tested on: T6, DRAK1; settings: n = 1
T6 construct: gene STK17A

DRAK2 = tested on: T7, DRAK2; settings: n = 1
T7 construct: gene STK17B

DYRK1A = settings: n = 1
DYRK1B = settings: n = 1
DYRK2 = settings: n = 1
EGFR = settings: n = 1
EIF2AK1 = settings: concentration: 1 μM, replicates: in singlicate; n = 1
EPHA1 = settings: n = 1
EPHA2 = settings: n = 1
EPHA3 = settings: concentration: 1 μM, replicates: in singlicate; n = 1
[1] = concentration: 1 μM,replicates: in singlicate, 1 µM
[2] = concentration: 1 μM, replicates: in singlicate
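Also: KINOMEscan kinase panel screen.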

CSc1nn2c(=O)cc(N3CCOCC3)nc2n1Cc1cccc(C(F)(F)F)c1C [GSK2363608]
%Inh (DAPK2; [1]): 9% and 0%
%Inh (DAPK3; [1]): 27% and 0%
%Inh (DCAMKL1; [1]): 10% and 0%
%Inh (DCAMKL2): 0%
%Inh (DCAMKL3; [1]): 34% and 0%
%Inh (DDR1; [1]): 7% and 4%
%Inh (DDR2): 0%
%Inh (DLK; [1]): 34% and 0%
%Inh (DMPK2; [1]): 24% and 2%
%Inh (DMPK): 0%
%Inh (DRAK1; [1]): 0% and 17%
%Inh (DRAK2; [1]): 0% and 8%
%Inh (DYRK1A; [1]): 23% and 21%
%Inh (DYRK1B; [1]): 8% and 13%
%Inh (DYRK2; [1]): 16% and 14%
%Inh (EGFR; [1]): 36% and 20%
%Inh (EIF2AK1): 0%
%Inh (EPHA1; [1]): 28% and 9%
%Inh (EPHA2; [1]): 5% and 0%
%Inh (EPHA3): 0%

Cc1ccc(-c2cc(-c3c[nH]nc3-c3ccccn3)ccn2)cc1 [GW684088]
%Inh (DAPK2; [2]): 9%
%Inh (DAPK3; [2]): 25%
%Inh (DCAMKL1; [2]): 21%
%Inh (DCAMKL2): 24%
%Inh (DCAMKL3; [2]): 0%
%Inh (DDR1; [2]): 13%
%Inh (DDR2): 47%
%Inh (DLK; [2]): 45%
%Inh (DMPK2; [2]): 5%
%Inh (DMPK): 0%
%Inh (DRAK1; [2]): 12%
%Inh (DRAK2; [2]): 0%
%Inh (DYRK1A; [2]): 11%
%Inh (DYRK1B; [2]): 6%
%Inh (DYRK2; [2]): 0%
%Inh (EGFR; [2]): 6%
%Inh (EIF2AK1): 0%
%Inh (EPHA1; [2]): 0%
%Inh (EPHA2; [2]): 0%
%Inh (EPHA3): 49%

Cc1cccc(-c2nc(Nc3ccncc3)c3ccccc3n2)n1 [GW855857]
%Inh (DAPK2; [2]): 7%
%Inh (DAPK3; [2]): 17%
%Inh (DCAMKL1; [2]): 14%
%Inh (DCAMKL2): 0%
%Inh (DCAMKL3; [2]): 21%
%Inh (DDR1; [2]): 30%
%Inh (DDR2): 45%
%Inh (DLK; [2]): 0%
%Inh (DMPK2; [2]): 76%
%Inh (DMPK): 2%
%Inh (DRAK1; [2]): 2%
%Inh (DRAK2; [2]): 7%
%Inh (DYRK1A; [2]): 0%
%Inh (DYRK1B; [2]): 27%
%Inh (DYRK2; [2]): 0%
%Inh (EGFR; [2]): 6%
%Inh (EIF2AK1): 0%
%Inh (EPHA1; [2]): 23%
%Inh (EPHA2; [2]): 18%
%Inh (EPHA3): 0%

Cc1csc(-c2nc(Nc3ccncc3)c3ccccc3n2)n1 [GW869640]
%Inh (DAPK2; [2]): 26%
%Inh (DAPK3; [2]): 48%
%Inh (DCAMKL1; [2]): 29%
%Inh (DCAMKL2): 28%
%Inh (DCAMKL3; [2]): 30%
%Inh (DDR1; [2]): 22%
%Inh (DDR2): 35%
%Inh (DLK; [2]): 0%
%Inh (DMPK2; [2]): 35%
%Inh (DMPK): 17%
%Inh (DRAK1; [2]): 10%
%Inh (DRAK2; [2]): 0%
%Inh (DYRK1A; [2]): 18%
%Inh (DYRK1B; [2]): 0%
%Inh (DYRK2; [2]): 29%
%Inh (EGFR; [2]): 1%
%Inh (EIF2AK1): 14%
%Inh (EPHA1; [2]): 0%
%Inh (EPHA2; [2]): 0%
%Inh (EPHA3): 30%

CC(=O)Nc1nc2cnc(Nc3cc(NC(=O)c4cccc(CCC#N)c4)ccc3C)nc2s1
%Inh (DAPK2; [2]): 6%
%Inh (DAPK3; [2]): 8%
%Inh (DCAMKL1; [2]): 12%
%Inh (DCAMKL2): 13%
%Inh (DCAMKL3; [2]): 12%
%Inh (DDR1; [2]): 100%
%Inh (DDR2): 86%
%Inh (DLK; [2]): 0%
%Inh (DMPK2; [2]): 3%
%Inh (DMPK): 12%
%Inh (DRAK1; [2]): 0%
%Inh (DRAK2; [2]): 0%
%Inh (DYRK1A; [2]): 0%
%Inh (DYRK1B; [2]): 42%
%Inh (DYRK2; [2]): 0%
%Inh (EGFR; [2]): 6%
%Inh (EIF2AK1): 21%
%Inh (EPHA1; [2]): 0%
%Inh (EPHA2; [2]): 34%
%Inh (EPHA3): 0%

Cl.O=C(Nc1cccc(-c2nn3ncccc3c2-c2ccnc(Nc3cccnc3)n2)c1)c1c(F)cccc1F [GSK312879]
%Inh (DAPK2; [2]): 27%
%Inh (DAPK3; [2]): 6%
%Inh (DCAMKL1; [2]): 12%
%Inh (DCAMKL2): 0%
%Inh (DCAMKL3; [2]): 0%
%Inh (DDR1; [2]): 94.4%
%Inh (DDR2): 4%
%Inh (DLK; [2]): 14%
%Inh (DMPK2; [2]): 13%
%Inh (DMPK): 15%
%Inh (DRAK1; [2]): 1%
%Inh (DRAK2; [2]): 0%
%Inh (DYRK1A; [2]): 22%
%Inh (DYRK1B; [2]): 18%
%Inh (DYRK2; [2]): 6%
%Inh (EGFR; [2]): 98.9%
%Inh (EIF2AK1): 17%
%Inh (EPHA1; [2]): 4%
%Inh (EPHA2; [2]): 0%
%Inh (EPHA3): 2%

O=C(O)COc1ncnc2cc(-c3ccc4[nH]ncc4c3)sc12
%Inh (DAPK2; [2]): 0%
%Inh (DAPK3; [2]): 5%
%Inh (DCAMKL1; [2]): 0%
%Inh (DCAMKL2): 2%
%Inh (DCAMKL3; [2]): 8%
%Inh (DDR1; [2]): 0%
%Inh (DDR2): 7%
%Inh (DLK; [2]): 34%
%Inh (DMPK2; [2]): 3%
%Inh (DMPK): 13%
%Inh (DRAK1; 1 µM): 83%
%Inh (DRAK2; 1 µM): 99.3%
%Inh (DYRK1A; [2]): 67%
%Inh (DYRK1B; [2]): 41%
%Inh (DYRK2; [2]): 66%
%Inh (EGFR; [2]): 0%
%Inh (EIF2AK1): 0%
%Inh (EPHA1; [2]): 15%
%Inh (EPHA2; [2]): 10%
%Inh (EPHA3): 10%
